Laboratory results: PubChem BioAssay AID1851 (National Center for Advancing Translational Sciences (NCATS), 2009)
Hit rate of the full screen: of about 16,000 compounds, about 2,600 (16%) were called active. About 20% were inconclusive and are not listed. A selection follows. A number with no mark means an inactive call. Calls come from the whole dose curve; as a rule, active = well fitted curve in the direction sought with a large enough effect; inconclusive = small, poorly fitted or top-dose-only effect, or effect the other way; inactive = no such curve, though single readings can be large or run the other way.

Target: Cytochrome P450 2D6 (Homo sapiens) (UniProt P10635)
Sequence (P10635 whole entry, looked up): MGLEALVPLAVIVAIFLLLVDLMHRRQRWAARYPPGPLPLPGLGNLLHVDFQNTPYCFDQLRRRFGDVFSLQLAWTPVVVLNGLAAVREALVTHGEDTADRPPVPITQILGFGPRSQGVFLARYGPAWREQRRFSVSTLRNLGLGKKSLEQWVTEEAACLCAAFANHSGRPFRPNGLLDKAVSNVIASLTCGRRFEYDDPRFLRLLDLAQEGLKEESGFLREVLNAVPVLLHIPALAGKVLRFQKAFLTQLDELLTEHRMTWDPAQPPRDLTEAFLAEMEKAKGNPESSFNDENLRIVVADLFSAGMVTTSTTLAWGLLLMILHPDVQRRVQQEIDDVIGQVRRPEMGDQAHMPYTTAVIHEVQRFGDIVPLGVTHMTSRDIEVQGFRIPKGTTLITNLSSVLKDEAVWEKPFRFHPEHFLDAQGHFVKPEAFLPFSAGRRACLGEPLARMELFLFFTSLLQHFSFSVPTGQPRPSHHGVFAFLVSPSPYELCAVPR
Assay: Cytochrome panel assay with activity outcomes
Conditions: recombinant CYP, pro-luciferin dealkylation, luminescence, p450-cyp2d6; series mostly up to 57.1 µM; activity, negative = inhibition: at the top concentration
% is set by controls: 0 for no effect and ±100 for the full control effect.

SMILES	activity, negative = inhibition	AC50
c1ccc(C(c2ccccc2)N2CCC3(CCNCC3)CC2)cc1	-18.5%	
Cc1csc(NC(=O)CCNS(=O)(=O)c2ccc3c(c2)c(=O)n(C)c(=O)n3C)n1	-6.75%	
O=S(=O)(c1ccccc1)N1CCC2(CCCN(c3ccccn3)C2)CC1		12.6 µM (active)
Nc1nc(N)[n+]([O-])c(N)c1NCO	-8.44% [at 11.4 µM]	
CN1C(=O)C(CC(N)=O)N(NC(=O)c2ccc(Cl)cc2)C1=S (stereo not given)	6.45%	
Cc1ccc(C)c2sc(NC(=O)c3ccc(N4CCCCC4)c([N+](=O)[O-])c3)nc12	-8.77%	
O=c1[nH]c2cc(Cl)ccc2c(O)c1-c1ccc(Oc2ccccc2)cc1	-10.3%	
NS(=O)(=O)c1cc2c(cc1Cl)N[C@@H](C(Cl)Cl)NS2(=O)=O	9.05% [at 25.6 µM]	
COC(=O)c1ccccc1NC(=O)c1ccc(Cn2cc(Cl)cn2)o1	-0.222%	
CNC(=O)NC(=O)CSc1nnc(-c2ccco2)n1Cc1ccccc1	-9.65%	
CC(=O)CSc1nnc(Cc2ccc([N+](=O)[O-])cc2)o1	-6.4%	
O=C(c1cnccn1)N1CCC2(CC1)CCN(c1ccccn1)CC2	-5.17%	
Cc1cc(/C=C(/C#N)C(=O)Nc2ccccc2)c(C)n1-c1cccnc1	3.42%	
CCCCNN	-18.7% [at 11.4 µM]	
COC(=O)N1CCC2(CC1)CCN(C(c1ccccc1)c1ccccc1)CC2		7.94 µM (active)
CCOC(=O)C1(C(=O)O)NC(=O)CC1c1ccccc1 (stereo not given)	-5.68%	
O=C(NCCc1ccc(Cl)cc1)Nc1cccc(Cl)c1		0.891 µM (active)
Cc1cc(NC(=O)CCCC(=O)OCC(F)(F)C(F)F)cc(C)c1C(=O)O	12.6%	
CCNC(=O)CC1C(=O)N(c2ccc(F)cc2)C(=O)N1CCc1ccc(OC)cc1 (stereo not given)	-1.57%	
CC(C)=CCC/C(C)=C/CO/N=C1/[C@H]2O[C@@H]2[C@@H](O)[C@H]2[C@H]1CCn1c(=O)n(-c3ccccc3)c(=O)n12	-3.53% [at 11.4 µM]	
CCN1CCCC1Cn1cnc2c([nH]c3ccc(C)cc32)c1=O (stereo not given)		4.47 µM (active)
CN1CCN(c2ncncc2-c2ccc(N(C)C)cc2)CC1		10 µM (active)
CO[C@@H]1COC(=O)[C@H](COCc2ccccc2)NC(=O)C/C=C\[C@@H](C)[C@H](OC)COC(=O)[C@@H](C)NC(=O)C/C=C\[C@H]1C	0.0549% [at 11.4 µM]	
O=C(O)NCc1ccccc1 (tested in a mixture with another compound)		3.98 µM (active)
Cn1c(=O)cc(SCC(=O)NCCCN2CCOCC2)c2ccc(Cl)cc21	-24%	

SMILES	activity, negative = inhibition	AC50
COc1ccc(NC(=O)N2CCCC3(CCN(C(=O)c4csnn4)CC3)C2)cc1	-0.507%	
CC(=O)OC[C@@H]1O[C@@H](O/N=C2/C[C@@H](O)[C@@H](O)[C@@H]3[C@@H]4C(=O)N(Cc5ccc6c(c5)OCO6)C(=O)[C@H]4CC[C@@H]23)[C@H](OC(C)=O)[C@H](OC(C)=O)[C@@H]1OC(C)=O	-5.23% [at 11.4 µM]	
CCOC(=O)c1cc2c(=O)n3ccccc3nc2n(CCCOC)c1=NC(C)=O	3.85%	
CCOC(=O)c1sc2nc3c(cc2c1N)COC(C)(CC)C3 (stereo not given)	-25.5%	
CC(C)NC(=O)/C(=N\O)c1ccccc1	10.4%	
Cc1ccc(-c2cc(C(=O)NN=C3CCCC3)c3ccccc3n2)cc1	-21.4%	
CC(C)NC(=O)CSc1nnc(C2CC2)n1-c1ccccc1	-9.8%	
COc1cc2c(cc1OC)C(C(=O)N1CCOCC1)C(c1cccs1)N(C)C2=O (stereo not given)	10.7%	
Cc1noc(C)c1-c1ccc2ncnc(N3CCOCC3)c2c1	8.01%	
C[C@@]1(CCOCc2ccccc2)NC(=O)NC1=O	-5.74% [at 11.4 µM]	
COC(=O)c1c(-c2ccccc2)csc1NC(=O)CSc1ncnc2sc(C)c(C)c12	16.2%	
O=c1cnc2cnc(N3CCOCC3)nc2n1Cc1ccc(F)cc1	-9.25%	
COCCNC(=O)c1onc(CSc2cccc(Cl)c2)c1C(=O)O	17.7%	
CN(Cc1ccco1)c1cc(-c2ccoc2)ncn1	-0.773%	
COC(=O)N1CCC2(CCCN(C(c3ccccc3)c3ccccc3)C2)CC1		10 µM (active)
O=C(Nc1nnc(C2CC2)s1)c1cc(S(=O)(=O)N2CCN(c3ccccc3)CC2)ccc1Cl	28%	
O=C1NCCc2c1[nH]c1ccccc21	-6%	
O=C(CSc1ncccn1)Nc1ccc(S(=O)(=O)N2CCCCC2)cc1	6.83%	
COc1ccc(/C(C)=N/NC(=O)c2ccc(N(C)C)cc2)cc1	-6.35%	
N#Cc1cccc(-c2ccc3ncnc(N4CCNCC4)c3c2)c1	-19.9%	
Cn1c(SCC(=O)Nc2ccccc2)nc(O)cc1=O	-13.2%	
CCN(CC)CCOC(=O)[C@@H](c1ccccc1)C1CCCCC1		0.631 µM (active)
N#Cc1cccc(-c2nc3cnc(N4CCOCC4)nc3n(C3CC3)c2=O)c1	3.06%	
c1ccc2sc(NC3=NCN(C4CCCCCC4)CN3)nc2c1		1 µM (active)
CO[C@H]1COC(=O)C/C=C\[C@H](C)COC(=O)[C@@H](C)NC(=O)C/C=C\[C@@H]1C	10.1% [at 11.4 µM]	
